# Positions count from the first letter of the chain named.
# Tests used:
# Assay in all cases: PBM; 200 nM protein, PBS
# Settings in all cases: dsDNA, one strand shown
# VENTX [1] = target: T1, VENTX (Homo sapiens, UniProt O95231 78-163, R121Q)
# T1 sequence: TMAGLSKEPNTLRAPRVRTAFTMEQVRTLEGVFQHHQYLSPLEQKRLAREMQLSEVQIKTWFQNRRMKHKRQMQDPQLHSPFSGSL
# SIX6 [2] = target: T2, SIX6 (Homo sapiens, UniProt O95475 114-200, L167I)
# T2 sequence: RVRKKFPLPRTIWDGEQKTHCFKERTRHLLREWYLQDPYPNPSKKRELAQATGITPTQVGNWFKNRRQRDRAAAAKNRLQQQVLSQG
# HOXC9 [3] = target: HOXC9 (Homo sapiens, UniProt P31274 178-260, K195R)
# Chain of HOXC9 (Homo sapiens, UniProt P31274 178-260, K195R) (P31274 178-260 K195R): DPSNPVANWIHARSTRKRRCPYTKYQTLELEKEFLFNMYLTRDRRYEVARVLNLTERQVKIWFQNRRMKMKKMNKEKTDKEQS
# VENTX [4] = target: T3, VENTX (Homo sapiens, UniProt O95231 78-163)
# T3 sequence: T1 sequence with Q44R
# SIX6 [5] = target: T4, SIX6 (Homo sapiens, UniProt O95475 114-200, L143V)
# T4 sequence: T2 sequence with L30V, I54L
# HOXC10 [6] = target: HOXC10 (Homo sapiens, UniProt Q9NYD6 254-340)
# Chain of HOXC10 (Homo sapiens, UniProt Q9NYD6 254-340) (Q9NYD6 254-340): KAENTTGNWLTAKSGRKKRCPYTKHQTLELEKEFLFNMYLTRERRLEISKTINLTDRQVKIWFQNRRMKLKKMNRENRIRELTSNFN
# SIX6 [7] = target: T5, SIX6 (Homo sapiens, UniProt O95475 114-200, H141N)
# T5 sequence: T2 sequence with H28N, I54L
# SIX6 [8] = target: T6, SIX6 (Homo sapiens, UniProt O95475 114-200, T165P)
# T6 sequence: T2 sequence with T52P, I54L
# VENTX [9] = target: T7, VENTX (Homo sapiens, UniProt O95231 78-163, Y115F)
# T7 sequence: T1 sequence with Y38F, Q44R
# SIX6 [10] = target: T8, SIX6 (Homo sapiens, UniProt O95475 114-200, L167M)
# T8 sequence: T2 sequence with I54M
# SIX6 [11] = target: T9, SIX6 (Homo sapiens, UniProt O95475 114-200, L143M)
# T9 sequence: T2 sequence with L30M, I54L
# SIX6 [12] = target: T10, SIX6 (Homo sapiens, UniProt O95475 114-200, L143I)
# T10 sequence: T2 sequence with L30I, I54L
# SIX6 [13] = target: T11, SIX6 (Homo sapiens, UniProt O95475 114-200, T165G)
# T11 sequence: T2 sequence with T52G, I54L
# SIX6 [14] = target: T12, SIX6 (Homo sapiens, UniProt O95475 114-200, T139Q)
# T12 sequence: T2 sequence with T26Q, I54L
# HOXC9 [15] = target: HOXC9 (Homo sapiens, UniProt P31274 178-260)
# Chain of HOXC9 (Homo sapiens, UniProt P31274 178-260) (P31274 178-260): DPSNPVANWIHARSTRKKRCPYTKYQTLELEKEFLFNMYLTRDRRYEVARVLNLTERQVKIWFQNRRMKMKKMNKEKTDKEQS
# SIX6 [16] = target: T13, SIX6 (Homo sapiens, UniProt O95475 114-200, T165A)
# T13 sequence: T2 sequence with T52A, I54L
# HOXC9 [17] = target: HOXC9 (Homo sapiens, UniProt P31274 178-260, R193K)
# Chain of HOXC9 (Homo sapiens, UniProt P31274 178-260, R193K) (P31274 178-260 R193K): as the sequence (P31274 178-260) above, with R16K counted along it
# HOXC10 [18] = target: HOXC10 (Homo sapiens, UniProt Q9NYD6 254-340, K271E)
# Chain of HOXC10 (Homo sapiens, UniProt Q9NYD6 254-340, K271E) (Q9NYD6 254-340 K271E): as the sequence (Q9NYD6 254-340) above, with K18E counted along it
# SIX6 [19] = target: T14, SIX6 (Homo sapiens, UniProt O95475 114-200, L167V)
# T14 sequence: T2 sequence with I54V
# PROP1 [20] = target: PROP1 (Homo sapiens, UniProt O75360 56-141)
# Chain of PROP1 (Homo sapiens, UniProt O75360 56-141) (O75360 56-141): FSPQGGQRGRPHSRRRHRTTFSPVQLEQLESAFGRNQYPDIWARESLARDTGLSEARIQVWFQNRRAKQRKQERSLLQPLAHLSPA
# SIX6 [21] = target: T15, SIX6 (Homo sapiens, UniProt O95475 114-200)
# T15 sequence: T2 sequence with I54L
# PROP1 [22] = target: PROP1 (Homo sapiens, UniProt O75360 56-141, R99H)
# Chain of PROP1 (Homo sapiens, UniProt O75360 56-141, R99H) (O75360 56-141 R99H): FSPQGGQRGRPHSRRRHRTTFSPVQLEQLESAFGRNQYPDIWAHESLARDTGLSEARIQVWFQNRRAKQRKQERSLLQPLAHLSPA
# SIX6 [23] = target: T16, SIX6 (Homo sapiens, UniProt O95475 114-200, T165I)
# T16 sequence: T2 sequence with T52I, I54L
# HOXC9 [24] = target: HOXC9 (Homo sapiens, UniProt P31274 178-260, R222W)
# Chain of HOXC9 (Homo sapiens, UniProt P31274 178-260, R222W) (P31274 178-260 R222W): as the sequence (P31274 178-260) above, with R45W counted along it
# PROP1 [25] = target: PROP1 (Homo sapiens, UniProt O75360 56-141, F88S)
# Chain of PROP1 (Homo sapiens, UniProt O75360 56-141, F88S) (O75360 56-141 F88S): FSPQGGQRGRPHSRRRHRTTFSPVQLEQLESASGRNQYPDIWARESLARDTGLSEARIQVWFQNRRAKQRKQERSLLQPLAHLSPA
# HOXB6 [26] = target: HOXB6 (Homo sapiens, UniProt P17509 132-218, K202E)
# Chain of HOXB6 (Homo sapiens, UniProt P17509 132-218, K202E) (P17509 132-218 K202E): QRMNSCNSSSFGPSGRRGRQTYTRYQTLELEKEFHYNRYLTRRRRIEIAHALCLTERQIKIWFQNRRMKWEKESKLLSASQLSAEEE
# VAX1 [27] = target: VAX1 (Homo sapiens, UniProt Q5SQQ9 86-172)
# Chain of VAX1 (Homo sapiens, UniProt Q5SQQ9 86-172) (Q5SQQ9 86-172): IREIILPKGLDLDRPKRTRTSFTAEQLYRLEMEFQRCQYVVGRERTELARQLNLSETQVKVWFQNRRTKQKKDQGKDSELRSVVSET
# VAX1 [28] = target: VAX1 (Homo sapiens, UniProt Q5SQQ9 86-172, T142I)
# Chain of VAX1 (Homo sapiens, UniProt Q5SQQ9 86-172, T142I) (Q5SQQ9 86-172 T142I): as the sequence (Q5SQQ9 86-172) above, with T57I counted along it
# VAX1 [29] = target: VAX1 (Homo sapiens, UniProt Q5SQQ9 86-172, K157R)
# Chain of VAX1 (Homo sapiens, UniProt Q5SQQ9 86-172, K157R) (Q5SQQ9 86-172 K157R): as the sequence (Q5SQQ9 86-172) above, with K72R counted along it
# HOXB6 [30] = target: HOXB6 (Homo sapiens, UniProt P17509 132-218)
# Chain of HOXB6 (Homo sapiens, UniProt P17509 132-218) (P17509 132-218): as the sequence (P17509 132-218 K202E) above, with E71K counted along it
sequence,measurement,setting,value
GCTTGGCC,binding signal,VENTX [1],"7.86 upbm affinity estimate (log intensity, higher = more binding, comparable within an allelic series)"
same,binding signal,SIX6 [2],"8.94 upbm affinity estimate (log intensity, higher = more binding, comparable within an allelic series)"
same,binding signal,HOXC9 [3],"9.68 upbm affinity estimate (log intensity, higher = more binding, comparable within an allelic series)"
same,binding signal,VENTX [4],"7.97 upbm affinity estimate (log intensity, higher = more binding, comparable within an allelic series)"
same,binding signal,SIX6 [5],"8.84 upbm affinity estimate (log intensity, higher = more binding, comparable within an allelic series)"
same,binding signal,HOXC10 [6],"10.1 upbm affinity estimate (log intensity, higher = more binding, comparable within an allelic series)"
same,binding signal,SIX6 [7],"8.96 upbm affinity estimate (log intensity, higher = more binding, comparable within an allelic series)"
same,binding signal,SIX6 [8],"8.86 upbm affinity estimate (log intensity, higher = more binding, comparable within an allelic series)"
same,binding signal,VENTX [9],"7.9 upbm affinity estimate (log intensity, higher = more binding, comparable within an allelic series)"
same,binding signal,SIX6 [10],"8.89 upbm affinity estimate (log intensity, higher = more binding, comparable within an allelic series)"
same,binding signal,SIX6 [11],"8.89 upbm affinity estimate (log intensity, higher = more binding, comparable within an allelic series)"
same,binding signal,SIX6 [12],"8.86 upbm affinity estimate (log intensity, higher = more binding, comparable within an allelic series)"
same,binding signal,SIX6 [13],"8.99 upbm affinity estimate (log intensity, higher = more binding, comparable within an allelic series)"
same,binding signal,SIX6 [14],"9.01 upbm affinity estimate (log intensity, higher = more binding, comparable within an allelic series)"
same,binding signal,HOXC9 [15],"9.78 upbm affinity estimate (log intensity, higher = more binding, comparable within an allelic series)"
same,binding signal,SIX6 [16],"8.94 upbm affinity estimate (log intensity, higher = more binding, comparable within an allelic series)"
same,binding signal,HOXC9 [17],"9.65 upbm affinity estimate (log intensity, higher = more binding, comparable within an allelic series)"
same,binding signal,HOXC10 [18],"10 upbm affinity estimate (log intensity, higher = more binding, comparable within an allelic series)"
same,binding signal,SIX6 [19],"8.95 upbm affinity estimate (log intensity, higher = more binding, comparable within an allelic series)"
same,binding signal,PROP1 [20],"6.59 upbm affinity estimate (log intensity, higher = more binding, comparable within an allelic series)"
same,binding signal,SIX6 [21],"8.89 upbm affinity estimate (log intensity, higher = more binding, comparable within an allelic series)"
same,binding signal,PROP1 [22],"6.63 upbm affinity estimate (log intensity, higher = more binding, comparable within an allelic series)"
same,binding signal,SIX6 [23],"8.91 upbm affinity estimate (log intensity, higher = more binding, comparable within an allelic series)"
same,binding signal,HOXC9 [24],"9.69 upbm affinity estimate (log intensity, higher = more binding, comparable within an allelic series)"
same,binding signal,PROP1 [25],"6.65 upbm affinity estimate (log intensity, higher = more binding, comparable within an allelic series)"
GGGGTACC,binding signal,VENTX [1],"8.08 upbm affinity estimate (log intensity, higher = more binding, comparable within an allelic series)"
same,binding signal,HOXC9 [3],"9.78 upbm affinity estimate (log intensity, higher = more binding, comparable within an allelic series)"
same,binding signal,VENTX [4],"8.11 upbm affinity estimate (log intensity, higher = more binding, comparable within an allelic series)"
same,binding signal,VENTX [9],"7.99 upbm affinity estimate (log intensity, higher = more binding, comparable within an allelic series)"
same,binding signal,HOXB6 [26],"9.07 upbm affinity estimate (log intensity, higher = more binding, comparable within an allelic series)"
same,binding signal,HOXC9 [15],"9.67 upbm affinity estimate (log intensity, higher = more binding, comparable within an allelic series)"
same,binding signal,HOXC9 [17],"9.47 upbm affinity estimate (log intensity, higher = more binding, comparable within an allelic series)"
same,binding signal,VAX1 [27],"7.1 upbm affinity estimate (log intensity, higher = more binding, comparable within an allelic series)"
same,binding signal,HOXC9 [24],"9.69 upbm affinity estimate (log intensity, higher = more binding, comparable within an allelic series)"
same,binding signal,VAX1 [28],"7.26 upbm affinity estimate (log intensity, higher = more binding, comparable within an allelic series)"
same,binding signal,VAX1 [29],"7.1 upbm affinity estimate (log intensity, higher = more binding, comparable within an allelic series)"
same,binding signal,HOXB6 [30],"9.04 upbm affinity estimate (log intensity, higher = more binding, comparable within an allelic series)"
CAAGGCCC,binding signal,VENTX [1],"7.94 upbm affinity estimate (log intensity, higher = more binding, comparable within an allelic series)"
same,binding signal,SIX6 [2],"8.9 upbm affinity estimate (log intensity, higher = more binding, comparable within an allelic series)"
same,binding signal,VENTX [4],"7.78 upbm affinity estimate (log intensity, higher = more binding, comparable within an allelic series)"
same,binding signal,SIX6 [5],"8.85 upbm affinity estimate (log intensity, higher = more binding, comparable within an allelic series)"
same,binding signal,SIX6 [7],"8.89 upbm affinity estimate (log intensity, higher = more binding, comparable within an allelic series)"
same,binding signal,SIX6 [8],"8.97 upbm affinity estimate (log intensity, higher = more binding, comparable within an allelic series)"
same,binding signal,VENTX [9],"7.82 upbm affinity estimate (log intensity, higher = more binding, comparable within an allelic series)"
same,binding signal,SIX6 [10],"8.85 upbm affinity estimate (log intensity, higher = more binding, comparable within an allelic series)"
same,binding signal,SIX6 [11],"8.93 upbm affinity estimate (log intensity, higher = more binding, comparable within an allelic series)"
same,binding signal,SIX6 [12],"8.82 upbm affinity estimate (log intensity, higher = more binding, comparable within an allelic series)"
same,binding signal,SIX6 [13],"8.95 upbm affinity estimate (log intensity, higher = more binding, comparable within an allelic series)"
same,binding signal,SIX6 [14],"8.93 upbm affinity estimate (log intensity, higher = more binding, comparable within an allelic series)"
same,binding signal,SIX6 [16],"8.92 upbm affinity estimate (log intensity, higher = more binding, comparable within an allelic series)"
same,binding signal,SIX6 [19],"8.98 upbm affinity estimate (log intensity, higher = more binding, comparable within an allelic series)"
same,binding signal,SIX6 [21],"8.89 upbm affinity estimate (log intensity, higher = more binding, comparable within an allelic series)"
same,binding signal,VAX1 [27],"7.02 upbm affinity estimate (log intensity, higher = more binding, comparable within an allelic series)"
same,binding signal,SIX6 [23],"8.88 upbm affinity estimate (log intensity, higher = more binding, comparable within an allelic series)"
same,binding signal,VAX1 [28],"7.07 upbm affinity estimate (log intensity, higher = more binding, comparable within an allelic series)"
same,binding signal,VAX1 [29],"6.96 upbm affinity estimate (log intensity, higher = more binding, comparable within an allelic series)"
